Results as given in PubChem BioAssay AID1508600 (Functional Genomics Laboratory (NCATS/FGL), 2020).
Among all 53,000 sequences or so, about 3,700 (7%) were called active.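 The calls were made as follows: active = gene knockdowns whose robust z-score for IL-1 alpha signal is at least 2 or at most -2, so actives lie on both sides; inactive = the rest.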 This excerpt belongs to a sample that is enriched for actives.

Assay: Components of the Cytosolic LPS Sensing Pathway: Gene Identification via Genome-wide siRNA Screen
Details: RAW264.7 macrophages, IL-1a HTRF, actives lie on both sides, screened at 100 nM (by protocol), cells primed 5 h with Pam3CSK4 first
Source text: Non-canonical inflammasome activation by cytosolic LPS is a critical component of the host response to Gram-negative bacterial infection, however we lack a comprehensive understanding of the cellular processes that control this pathway. Here we describe a genome-wide siRNA screen to identify genes regulating the mouse macrophage IL-1 alpha response to cytosolic LPS.
RAW264.7 cells were maintained in complete DMEM media, comprising DMEM with 4.5 g/L glucose, 10% FBS (Gemini Bio-Products, West Sacramento, CA), 2 mM Glutamine (Lonza) and 20 mM HEPES (Lonza), hereafter complete DMEM.
The RNAi screen was conducted in 384-well format using the Ambion Silencer Mouse Genome siRNA Library (#4391425), which consists of three unique, nonoverlapping, nonpooled siRNAs for each of 17,000 gene targets. siRNA reagents ([…]) were stamped into 384-well white flat-bottom microplates (Corning, 3570) using a Velocity11 VPrep liquid handling system (Agilent) integrated into a BioCel robotic platform (Agilent) in columns 1-22, leaving columns 23-24 empty for negative (Ambion, Negative control #1) and positive (mouse Casp4) controls, respectively. The median value of each plate's negative control column was used to normalize sample wells, and the positive control was used to assess transfection efficiency and assay performance.
Lipofectamine RNAiMAX Transfection Reagent ([…]; Invitrogen) was added in […] serum-free, antibiotic-free media to plate wells using a Thermo Scientific Matrix WellMate and Microplate Stacker. Plates were incubated for 45 min at room temperature to allow for the sufficient formation of siRNA-lipid complexes. Cells were seeded at a density of 1x10^4 cells per well in 20 microL media containing 20% (vol/vol) FBS without antibiotics. The final concentration of siRNA in each well was 100 nM. Cells were cultured for 48h at 37 degrees C in 5% CO2 before addition of […] of TLR ligand Pam3CSK4 for 5 hours. The medium was then removed, replaced with […] growth media and cell were transfected with […] of LipidA and TransIT-TKO (Mirus) for 24 hour. At the end of the LipidA treatment, […] of supernatant was transferred to a 384 Greiner Bio-one non-binding low volume plate and […] of IL-1a HTRF reagent (Cisbio, 62MIL1APEH) was added and incubated at room temperature overnight. The plates were read on an EnVision plate reader (PerkinElmer). Cell viability was measured by adding 20ul Cell Titer Glo to the original plate and running a luminescence read on the EnVision. The quantified IL-1a signal for each siRNA gene-targeted well was divided by the median of the negative control wells and multiplied by 100 to achieve a negative control normalized value for each well/siRNA. This normalized value was then used to generate a robust z-score by first taking the log of each value and then by subtracting the median and dividing by the […].

| Sequence | z-score |
| --- | --- |
| GCUAGACCUAAGGAGCAAATT against Axin1 | 3.59 (active) |
| GGACGUGGGCUCUCUAGAUTT against S100a13 | 1.81 (inactive) |
| CCUCUUAGAUCAGGAUUAUTT against Usp37 | 0.991 (inactive) |
| GCCUCCUAGUAUUUACAUGTT against Ube2j2 | 0.8 (inactive) |
| GGCCCAAGGAAUAAUCAAGTT against Satb2 | 2.48 (active) |
| CCGUUGACCUGAAAAGGAATT against Clic4 | -0.0288 (inactive) |
| GGGAAUUCUCCUGUUUGCUTT against Plp2 | -2.22 (active) |
| GGAGGUUUUACUCAAACAUTT against Sec14l2 | 1.35 (inactive) |
| GCACAUGUGUUUAUACAUUTT against Sfxn3 | -0.556 (inactive) |
| GGCCAGCAAUAAAACUGUCTT against Max | -0.326 (inactive) |
| GGCAGAAUCAGUUGAAAUUTT against Terf2ip | 0.917 (inactive) |
| GCGAGCUAAUGUCACAUUCTT against Il17ra | 3.74 (active) |
| GGAGACGAGAGGAUCCUCUTT against Chga | -1.56 (inactive) |
| GGACAAAUUCUACAUCAGCTT against Adam8 | 0.0533 (inactive) |
| GGACUCUCAAUGAUGAAUATT against Map7d3 | 1.85 (inactive) |
| GGAAAUGAAGACAUACCUGTT against Olfr175 | 0.741 (inactive) |
| GGACAAACCUUGGAAGAUUTT against Ccdc166 | -0.24 (inactive) |
| GCACCUAGAUUGAUCAUAGTT against Olfr1183 | -0.894 (inactive) |
| GGAAUGCAUGCUAAUUCAGTT against Thsd1 | 1.1 (inactive) |
| GGCAUUGAACAAGAAAGAATT against Mef2c | -0.94 (inactive) |
| GGCGAAAAAGAACUUCUCCTT against Prrx1 | -2.17 (active) |
| GGAUCACAGAAUAGAACAATT against Hpgds | 0.237 (inactive) |
| CCUCAGUUAUAGAUGAUCUTT against Rdh11 | 0.319 (inactive) |
| GCAAAGGAUCCAAUUUUAGTT against Rnf227 | 1.28 (inactive) |
| GCGGACUACUAUGCUAAAGTT against Tgfb1 | 1.08 (inactive) |
| GGAACUUGAACUAAAAAUGTT against Eaf1 | 2.5 (active) |
| GGGCCUGUACAUCUUCCAATT against Anpep | 0.926 (inactive) |
| GGAAUUGGGUAGUACAAAATT against Irak1 | 0.282 (inactive) |
| GCCUGGAGAAGUGAACUCUTT against Tll1 | -1.65 (inactive) |
